Results filed as inconclusive are left out. Active and inactive are the calls of the source.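 The calls were made as follows, unless noted: active = percent response above 42, roughly 3 SD of non-fluorescent test compounds; inactive = the rest.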
What was measured:
[1] = yeast TOR pathway RPL19A-GFP modulators, primary screen, cell-based, S. cerevisiae, multiplex flow cytometry (AID 1862; in the data active = percent of DMSO control GFP below about 86%;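 also: lower values mimic rapamycin by blocking the RPL19A rise seen in DMSO cells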); conditions: S. cerevisiae RPL19A-GFP strain, flow cytometry fluorescence, 3 h; at 10 µM; stronger effect = lower value
[2] = modulators of MEP2-GFP levels in yeast, primary screen, S. cerevisiae, multiplex flow cytometry (AID 1867;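 active = GFP response, as percent of the DMSO control, above the screen-wide mean plus 3 SD, about 139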;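 also: median GFP channel fluorescence of barcode-gated MEP2-GFP cells measured by flow cytometry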); conditions: S. cerevisiae MEP2-GFP strain, 3 h, at 10 µM, stronger effect = higher value, 100% means same as DMSO wells
[3] = modulators of CIT2-GFP expression in yeast, primary screen, S. cerevisiae, GFP fusion, multiplex flow cytometry (AID 1870;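 active = percent response above a set limit, the screen-wide mean plus 3 SD, cut at about 130% in these data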;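 also: barcoded CIT2-GFP strain pooled with four other GFP strains with rapamycin as positive control; median GFP fluorescence per well over plate mean of DMSO wells so 100% = DMSO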); conditions: 3 h, at 10 µM, stronger effect = higher value
[4] = modulators of LAP4-GFP expression in yeast, primary screen, S. cerevisiae, multiplex flow cytometry (AID 1873;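 active = GFP signal, as percent of the solvent control, above the screen mean plus 3 SD, about 149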); conditions: 3 h, at 10 µM, stronger effect = higher value
[5] = modulators of AGP1-GFP expression in yeast TOR pathway, primary screen, cell-based, multiplex flow cytometry, S. cerevisiae (AID 1887;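 active = GFP signal above the screen-wide mean plus 3 SD, that is over about 124.5% of the solvent control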;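 also: AGP1-GFP fusion strain of S. cerevisiae within a five-strain barcoded multiplex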); conditions: 3 h, at 10 µM, stronger effect = higher value
[6] = inhibitors of CD8+ T cell-vesicle binding, pilot screen, LFA-1/ICAM-1 modulator project, MLPCN validation set, flow cytometry (AID 2523;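 active = response below a set limit, under 55% cells CD8-positive and vesicle-bound, and CD8 cells' 90th-percentile brightness under 279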;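 as to vesicle binding response: mean PE anti-B7-1 fluorescence of CD8+ cells relative to row control; 100% = QL9-loaded vesicles with DMSO vehicle in the same plate row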); conditions: 2C mouse CD8+ T cells, at 7 µM, stronger effect = lower value; double positive events: measured here: CD8+/vesicle+ event percentage
[7] = biological target: Integrin beta-1 (Homo sapiens) + Integrin alpha-4 (Homo sapiens) (UniProt P13612+P05556); assay: inhibition of HUTS-21 binding to VLA-4, pilot screen, VLA-4 allosteric modulator project, U937 cells, HUTS-21 mAb, flow cytometry, validation set (AID 2674;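 active = inhibition above 50%, about 3 SD of the validation set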;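 also: antibody binding induced by the VLA-4 ligand LDV present at three times its Kd; 0% = LDV ligand with antibody and no compound and 100% = antibody without LDV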); conditions: HUTS-21 LIBS mAb binding, at 6.7 µM, stronger effect = higher value, binding induced by LDV ligand
[8] = superoxide lowering in aged yeast cells, pilot screen, validation compound set (AID 2706;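 active = superoxide response below 65% of plate, a cut near 3 SD across the whole screen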;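 also: yeast exposed to compound for one week at 30 degrees C before staining; 100% = mean of all compound wells on the same plate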); conditions: S. cerevisiae aging, superoxide DHE fluorescence; at 10 µM; stronger effect = lower value
[9] = biological target: Beta-adrenergic receptor kinase 1 (Homo sapiens) (UniProt P25098); assay: GRK2 binders displacing RNA aptamer, biochemical, validation, human GRK2, bead flow cytometry (AID 488806;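 active = aptamer binding inhibition above 30%, about 3 SD of noise from non-fluorescent compounds; inactive = inhibition at or below 30%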); conditions: bead-bound GRK2, FAM-aptamer displacement, at 10 µM, stronger effect = higher value
[10] = biological target: Beta-2 adrenergic receptor (Homo sapiens) (UniProt P07550); assay: beta2AR agonists driving receptor internalization, pilot screen, cell-based, FAP fluorogen, flow cytometry, validation set (AID 504459); conditions: Am2.2-beta2AR cells, FAP surface receptor flow cytometry; at 10 µM; stronger effect = higher value;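 also: agonist-driven loss of surface beta2AR via internalization measured by FAP dye flow cytometry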
[11] = biological target: AP-2 complex subunit beta (Homo sapiens) (UniProt P63010); assay: inhibitors of arrestin peptide binding to AP2, pilot screen, biochemical, validation set, GST-AP2 beads, flow cytometry (AID 504541;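 active = inhibition above 54%, about 3 SD of non-fluorescent compounds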;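 also: AP2 carries R879A mutation and is captured from E. coli lysate; bead-bound FITC arrestin peptide fluorescence measuring arrestin peptide binding to AP2; 0% = DMSO wells and 100% = excess unlabeled arrestin peptide control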); conditions: FITC arrestin peptide, at 10 µM, stronger effect = higher value, AP2 beta2 appendage fragment, R879A mutant
[12] = yeast V-ATPase proton transport modulators, S. cerevisiae, pHLuorin, HTS validation (AID 504600; in the data active = response above about 15%;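 also: plate controls were DMSO for no effect and reference compound for full effect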); conditions: S. cerevisiae pHLuorin cytosolic pH, at 10 µM, stronger effect = higher value
[13] = test system: anti-desmoglein-3 scFv antibody binding to human DSG3; assay: inhibitors of anti-DSG3 scFv binding to DSG3, pilot screen, biochemical, validation compound set, bead-based, flow cytometry (AID 588368;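 active = binding below the plate cutoff, the plate median minus 3 SD, with a reading above zero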;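 also: signal is the median channel fluorescence of bead-bound GFP antibody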); conditions: Protein G beads, DSG3-Fc, scFv-GFP binding, at 10 µM, stronger effect = lower value
[14] = inhibitors of fungal efflux pumps CDR1, CDR2, MDR1, pilot screen, validation compound set, multiplex, phenotypic (AID 588506;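 active = efflux inhibition above 0.42, the validation set average plus 4 SD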;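 also: Nile Red retained in cells so higher fluorescence means more efflux inhibition; 0 = negative control wells and 1 = enniatin B 25 µM full block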); conditions: S. cerevisiae pump-expressing triplex, Nile Red efflux flow cytometry; at 10 µM; stronger effect = higher value; the pumps come from Candida albicans
[15] = biological target: ATP-binding cassette sub-family B member 6 (Homo sapiens) (UniProt Q9NP58); assay: ABCB6 transporter inhibitors, pilot screen, K562-ABCB6 cells, flow cytometry, validation set (AID 588550;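 active = inhibition above the screen-wide mean plus 3 SD, about 51%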;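 also: 0% = DMSO wells and 100% = benzethonium chloride 70 µM positive control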); conditions: K562-ABCB6 porphyrin accumulation, 1 h, at 10 µM, stronger effect = higher value
[16] = promoters of myeloid differentiation in arrested cells, primary screen, cell-based, GFP/MAC1 double positive, flow cytometry, validation set (AID 588685;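 active = differentiation response of at least 50%, scaled between solvent and reference control, from cells with both markers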;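 also: compound exposure lasts four days before antibody staining and flow analysis; 0% = DMSO wells and 100% = 5 µM fulvestrant positive control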); conditions: ER-HoxA9 marrow cells, stronger effect = higher value, normalized: vehicle 0, fulvestrant 100

Beta-2 adrenergic receptor (Homo sapiens), sequence (P07550 whole entry, looked up): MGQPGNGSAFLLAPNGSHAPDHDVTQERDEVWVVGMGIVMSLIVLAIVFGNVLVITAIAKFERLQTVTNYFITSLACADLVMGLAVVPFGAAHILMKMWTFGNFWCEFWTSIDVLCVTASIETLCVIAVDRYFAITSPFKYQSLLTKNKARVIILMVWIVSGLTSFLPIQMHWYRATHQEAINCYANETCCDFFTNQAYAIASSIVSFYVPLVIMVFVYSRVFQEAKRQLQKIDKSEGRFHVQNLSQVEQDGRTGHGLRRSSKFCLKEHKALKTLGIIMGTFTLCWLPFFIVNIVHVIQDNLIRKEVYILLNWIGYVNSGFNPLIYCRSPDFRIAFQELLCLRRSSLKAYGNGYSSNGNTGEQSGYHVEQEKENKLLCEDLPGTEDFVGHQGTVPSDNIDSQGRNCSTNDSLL
ATP-binding cassette sub-family B member 6 (Homo sapiens), sequence (Q9NP58 whole entry, looked up): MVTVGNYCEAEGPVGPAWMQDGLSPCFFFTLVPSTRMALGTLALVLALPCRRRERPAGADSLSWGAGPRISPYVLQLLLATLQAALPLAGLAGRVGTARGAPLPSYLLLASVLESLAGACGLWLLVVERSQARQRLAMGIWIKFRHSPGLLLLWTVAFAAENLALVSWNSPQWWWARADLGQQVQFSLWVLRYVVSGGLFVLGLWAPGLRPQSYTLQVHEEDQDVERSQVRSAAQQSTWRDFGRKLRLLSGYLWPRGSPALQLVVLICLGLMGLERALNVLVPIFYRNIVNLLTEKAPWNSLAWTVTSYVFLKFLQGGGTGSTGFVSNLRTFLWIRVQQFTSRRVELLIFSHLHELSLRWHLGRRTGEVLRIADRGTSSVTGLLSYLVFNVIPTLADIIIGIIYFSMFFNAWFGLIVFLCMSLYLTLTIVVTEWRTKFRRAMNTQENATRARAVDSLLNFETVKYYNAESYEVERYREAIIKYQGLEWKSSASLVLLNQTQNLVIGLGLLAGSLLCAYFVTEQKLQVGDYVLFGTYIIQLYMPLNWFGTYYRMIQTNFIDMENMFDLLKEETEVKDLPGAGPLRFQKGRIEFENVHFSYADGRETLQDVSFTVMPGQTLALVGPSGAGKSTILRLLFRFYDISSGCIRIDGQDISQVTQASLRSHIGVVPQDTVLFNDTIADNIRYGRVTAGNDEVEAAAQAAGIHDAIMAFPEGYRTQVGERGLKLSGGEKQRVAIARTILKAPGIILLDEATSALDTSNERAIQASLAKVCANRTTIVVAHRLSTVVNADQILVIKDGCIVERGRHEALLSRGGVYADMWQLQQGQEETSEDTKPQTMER
Beta-adrenergic receptor kinase 1 (Homo sapiens), sequence (P25098 whole entry, looked up): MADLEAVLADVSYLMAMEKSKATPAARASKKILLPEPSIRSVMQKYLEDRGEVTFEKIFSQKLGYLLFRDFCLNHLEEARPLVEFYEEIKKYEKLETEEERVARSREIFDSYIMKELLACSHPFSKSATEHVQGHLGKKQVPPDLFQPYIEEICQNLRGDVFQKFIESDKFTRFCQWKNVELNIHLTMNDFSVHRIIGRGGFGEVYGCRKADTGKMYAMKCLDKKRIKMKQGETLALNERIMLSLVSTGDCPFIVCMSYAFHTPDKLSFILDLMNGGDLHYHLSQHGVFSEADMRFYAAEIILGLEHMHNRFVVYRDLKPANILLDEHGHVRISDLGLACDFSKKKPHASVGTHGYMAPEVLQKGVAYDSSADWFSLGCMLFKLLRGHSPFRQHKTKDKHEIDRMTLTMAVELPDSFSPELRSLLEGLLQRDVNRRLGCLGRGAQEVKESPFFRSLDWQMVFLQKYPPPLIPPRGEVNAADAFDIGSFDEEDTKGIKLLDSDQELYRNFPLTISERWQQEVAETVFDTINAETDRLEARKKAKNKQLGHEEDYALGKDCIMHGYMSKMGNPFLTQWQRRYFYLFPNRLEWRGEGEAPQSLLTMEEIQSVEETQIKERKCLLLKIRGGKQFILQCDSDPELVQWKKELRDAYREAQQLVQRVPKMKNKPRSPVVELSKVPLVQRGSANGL
Integrin beta-1 (Homo sapiens) + Integrin alpha-4 (Homo sapiens), sequence (P05556 whole entry, looked up): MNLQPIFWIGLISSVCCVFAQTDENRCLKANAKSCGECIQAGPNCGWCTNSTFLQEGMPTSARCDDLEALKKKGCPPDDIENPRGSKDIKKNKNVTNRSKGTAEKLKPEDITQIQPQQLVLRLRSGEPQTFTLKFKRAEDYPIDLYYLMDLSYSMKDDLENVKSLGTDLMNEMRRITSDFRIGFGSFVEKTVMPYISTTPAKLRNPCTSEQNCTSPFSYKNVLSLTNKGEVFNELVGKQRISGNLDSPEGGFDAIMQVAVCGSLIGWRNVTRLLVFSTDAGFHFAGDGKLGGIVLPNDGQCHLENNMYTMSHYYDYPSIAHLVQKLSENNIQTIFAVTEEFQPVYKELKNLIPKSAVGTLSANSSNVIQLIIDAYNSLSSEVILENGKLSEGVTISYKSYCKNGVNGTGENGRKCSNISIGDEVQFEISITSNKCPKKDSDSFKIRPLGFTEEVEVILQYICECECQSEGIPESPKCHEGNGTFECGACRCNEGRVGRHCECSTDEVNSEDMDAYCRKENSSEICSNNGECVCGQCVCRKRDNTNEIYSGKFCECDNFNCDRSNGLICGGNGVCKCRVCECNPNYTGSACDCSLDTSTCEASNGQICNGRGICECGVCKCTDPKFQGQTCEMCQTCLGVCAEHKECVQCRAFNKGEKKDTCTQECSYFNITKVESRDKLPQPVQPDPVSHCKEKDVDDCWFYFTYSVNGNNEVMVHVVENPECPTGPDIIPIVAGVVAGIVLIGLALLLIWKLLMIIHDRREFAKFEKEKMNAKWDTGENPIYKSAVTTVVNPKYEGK
Integrin beta-1 (Homo sapiens) + Integrin alpha-4 (Homo sapiens), sequence (P13612 whole entry, looked up): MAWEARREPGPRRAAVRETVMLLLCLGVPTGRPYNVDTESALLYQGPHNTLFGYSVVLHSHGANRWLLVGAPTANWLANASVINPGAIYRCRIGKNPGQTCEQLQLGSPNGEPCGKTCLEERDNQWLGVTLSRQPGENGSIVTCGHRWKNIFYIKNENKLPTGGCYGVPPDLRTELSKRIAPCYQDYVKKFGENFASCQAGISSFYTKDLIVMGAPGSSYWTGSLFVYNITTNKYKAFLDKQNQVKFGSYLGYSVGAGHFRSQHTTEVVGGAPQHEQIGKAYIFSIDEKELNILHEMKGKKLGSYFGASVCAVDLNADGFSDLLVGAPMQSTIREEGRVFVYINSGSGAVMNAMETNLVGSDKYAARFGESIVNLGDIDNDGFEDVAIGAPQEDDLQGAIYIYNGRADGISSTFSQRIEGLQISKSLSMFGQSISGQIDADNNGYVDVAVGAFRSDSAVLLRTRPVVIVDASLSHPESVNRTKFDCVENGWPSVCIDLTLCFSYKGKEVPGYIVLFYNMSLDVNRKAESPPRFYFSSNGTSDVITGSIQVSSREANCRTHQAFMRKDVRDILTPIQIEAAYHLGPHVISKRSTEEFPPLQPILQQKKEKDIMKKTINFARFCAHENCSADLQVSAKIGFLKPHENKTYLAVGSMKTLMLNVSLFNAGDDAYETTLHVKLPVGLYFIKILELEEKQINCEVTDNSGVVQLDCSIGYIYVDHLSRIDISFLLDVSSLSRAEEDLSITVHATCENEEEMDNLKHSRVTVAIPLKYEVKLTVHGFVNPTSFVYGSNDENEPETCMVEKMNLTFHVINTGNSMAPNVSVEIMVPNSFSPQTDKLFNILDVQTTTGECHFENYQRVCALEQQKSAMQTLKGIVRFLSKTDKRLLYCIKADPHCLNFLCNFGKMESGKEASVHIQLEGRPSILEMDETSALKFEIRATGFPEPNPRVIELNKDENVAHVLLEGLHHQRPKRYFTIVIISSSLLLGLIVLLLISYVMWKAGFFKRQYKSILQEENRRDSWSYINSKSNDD
AP-2 complex subunit beta (Homo sapiens), sequence (P63010 whole entry, looked up, the tested form may be a part, one chain of several): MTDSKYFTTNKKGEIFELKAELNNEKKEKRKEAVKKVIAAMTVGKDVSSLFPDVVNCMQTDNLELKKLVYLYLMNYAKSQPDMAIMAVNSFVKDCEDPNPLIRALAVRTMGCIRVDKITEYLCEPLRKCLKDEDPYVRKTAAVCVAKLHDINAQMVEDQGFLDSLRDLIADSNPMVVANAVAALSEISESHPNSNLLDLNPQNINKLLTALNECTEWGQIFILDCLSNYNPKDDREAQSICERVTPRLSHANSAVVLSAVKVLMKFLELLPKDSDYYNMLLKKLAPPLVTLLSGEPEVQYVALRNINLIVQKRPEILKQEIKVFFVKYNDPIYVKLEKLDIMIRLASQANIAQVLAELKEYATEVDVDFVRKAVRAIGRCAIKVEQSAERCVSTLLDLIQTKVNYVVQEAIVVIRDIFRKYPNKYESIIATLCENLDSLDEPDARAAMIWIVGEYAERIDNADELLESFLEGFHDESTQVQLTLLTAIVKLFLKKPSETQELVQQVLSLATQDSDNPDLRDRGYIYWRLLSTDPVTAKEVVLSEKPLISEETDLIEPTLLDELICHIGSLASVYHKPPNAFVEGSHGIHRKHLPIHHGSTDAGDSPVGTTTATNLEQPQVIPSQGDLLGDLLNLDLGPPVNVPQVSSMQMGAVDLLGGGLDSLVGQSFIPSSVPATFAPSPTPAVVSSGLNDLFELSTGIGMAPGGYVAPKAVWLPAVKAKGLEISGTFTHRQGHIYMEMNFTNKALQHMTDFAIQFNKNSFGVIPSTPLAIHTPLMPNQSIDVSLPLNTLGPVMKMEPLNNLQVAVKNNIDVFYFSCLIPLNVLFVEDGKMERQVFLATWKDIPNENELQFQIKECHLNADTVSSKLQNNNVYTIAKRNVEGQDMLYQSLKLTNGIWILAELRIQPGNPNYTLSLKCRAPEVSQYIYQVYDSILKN

Row | Structure (SMILES) | percent of DMSO control GFP [1] | GFP response vs DMSO [2] | percent response of DMSO control [3] | GFP response vs DMSO [4] | GFP response, % of DMSO [5] | double positive events [6] | vesicle binding response [6] | inhibition [7] | superoxide response (% of plate) [8] | aptamer binding inhibition [9] | response [10] | inhibition [11] | response [12] | binding (% of control) [13] | efflux inhibition (fraction of control) [14] | inhibition [15] | differentiation response [16]
1 | O=C(O)C1CCN(C(=O)COc2ccc3c4c(c(=O)oc3c2)CCC4)CC1 | 105% (inactive) | 105% (inactive) | 101% (inactive) | 112% (inactive) | 110% (inactive) | 65.1% | 420% (inactive) | 6.55% (inactive) | 105% (inactive) | 1% (inactive) | -31% (inactive) | -5% (inactive) | 1.29% (inactive) | 109% (inactive) | 0 (inactive) | 3% (inactive) | -1.05% (inactive)
2 | O=C(CCc1ccccc1)Nc1ccccc1C(F)(F)F | 103% (inactive) | 105% (inactive) | 107% (inactive) | 94.7% (inactive) | 103% (inactive) | 64.1% | 240% (inactive) | 2.66% (inactive) | 96.3% (inactive) | 1% (inactive) | -5.39% (inactive) | -5.17% (inactive) | 2.37% (inactive) | 100% (inactive) | 0.18 (inactive) | -2% (inactive) | 0.24% (inactive)
3 | CN1C(C(=O)Nc2ccccn2)=C(O)c2ccccc2S1(=O)=O | 101% (inactive) | 103% (inactive) | 86.1% (inactive) | 106% (inactive) | 97.6% (inactive) | 63.2% | 383% (inactive) | -13.9% (inactive) | 104% (inactive) | 1% (inactive) | -12.3% (inactive) | -12.3% (inactive) | -0.85% (inactive) | 100% (inactive) | -0.07 (inactive) | 26% (inactive) | 14.9% (inactive)
4 | CCn1cc(CN2N=C(C)CC2c2ccccc2)c(C)n1 (stereo not given) | 95.6% (inactive) | 120% (inactive) | 92.9% (inactive) | 116% (inactive) | 97.2% (inactive) | 60.6% | 87.5% (inactive) | -7.25% (inactive) | 106% (inactive) | 3% (inactive) | 7.08% (inactive) | -1.16% (inactive) | 1.03% (inactive) | 103% (inactive) | -0.28 (inactive) | 3% (inactive) | -29.6% (inactive)
5 | C#C[C@]1(O)CC[C@H]2[C@@H]3CCc4cc(OC5CCCC5)ccc4[C@H]3CC[C@@]21C | 101% (inactive) | 104% (inactive) | 88.6% (inactive) | 126% (inactive) | 113% (inactive) | 62.7% | 213% (inactive) | 14.2% (inactive) | 97.7% (inactive) | -1% (inactive) | -9.24% (inactive) | -1.15% (inactive) | 6.88% (inactive) | 105% (inactive) | 0.38 (inactive) | 3% (inactive) | 0% (inactive)
6 | CC(C)C(=O)Nc1ccc2c3c(cccc13)CC2 | 95% (inactive) | 98.5% (inactive) | 92% (inactive) | 124% (inactive) | 102% (inactive) | 62.6% | 191% (inactive) | 10.5% (inactive) | 99.4% (inactive) | 5% (inactive) | 21.1% (inactive) | 18.6% (inactive) | -2.45% (inactive) | 94.9% (inactive) | -0.24 (inactive) | 8% (inactive) | 5.6% (inactive)
7 | COc1cccc2c1OCC1COc3c(c(=O)n(C)c(=O)n3C)C21 (stereo not given) | 101% (inactive) | 108% (inactive) | 99.6% (inactive) | 130% (inactive) | 102% (inactive) | 64.4% | 201% (inactive) | 14.6% (inactive) | 95% (inactive) | -1% (inactive) | -9.55% (inactive) | 59.9% (active) | -4.7% (inactive) | 101% (inactive) | 0.08 (inactive) | 2% (inactive) | 13.6% (inactive)
8 | COc1cc(-c2nnc(-c3cccs3)o2)cc(OC)c1OC | 102% (inactive) | 106% (inactive) | 99.7% (inactive) | 103% (inactive) | 86.3% (inactive) | 61.1% | 98.4% (inactive) | -1.09% (inactive) | 99.2% (inactive) | 3% (inactive) | -28% (inactive) | 5.76% (inactive) | 33.5% (active) | 101% (inactive) | 0.15 (inactive) | 29% (inactive) | -1.65% (inactive)
9 | O=C(c1ccco1)N(CCC(c1ccccc1)c1ccco1)Cc1ccco1 (stereo not given) | 103% (inactive) | 95.2% (inactive) | 106% (inactive) | 99.9% (inactive) | 104% (inactive) | 80% | 8050% (inactive) | -1.79% (inactive) | 104% (inactive) | 5% (inactive) | 6.76% (inactive) | 3.27% (inactive) | -0.61% (inactive) | 99.7% (inactive) | 0.15 (inactive) | -3% (inactive) | -13.6% (inactive)
10 | CSCCC(NC(=O)OC(C)(C)C)C(=O)Oc1ccc2c(=O)c(-c3ccc4c(c3)OCCO4)coc2c1 (stereo not given) | 95.9% (inactive) | 107% (inactive) | 94.8% (inactive) | 132% (inactive) | 102% (inactive) | 59.4% | 190% (inactive) | -1.79% (inactive) | 99.7% (inactive) | 2% (inactive) | 0.95% (inactive) | 3.81% (inactive) | -3.69% (inactive) | 100% (inactive) | -0.1 (inactive) | 1% (inactive) | 5.6% (inactive)

Source: PubChem BioAssay
